Experimental data published in ChEMBL document CHEMBL1157539, “Thousands of chemical starting points for antimalarial lead identification” (Nature, 2010).

Columns and labels:
Type in all cases: functional
Plasmodium falciparum [1] = assay: GSK_TCMDC: Inhibition of Plasmodium falciparum 3D7 in whole red blood cells, using parasite LDH activity as an index of growth. Test compounds present at 2uM
Plasmodium falciparum [2] = assay: GSK_TCMDC: Inhibition of Plasmodium falciparum Dd2 in whole red blood cells, using parasite LDH activity as an index of growth. Test compounds present at 2uM
HepG2 = assay: GSK_TCMDC: Percent inhibition of human HepG2 cell line. Test compounds present at 10uM.

SMILES | Inhibition (Plasmodium falciparum [1]) [%] | Inhibition (Plasmodium falciparum [2]) [%] | Inhibition (HepG2) [%]
COc1cccc2c(N/N=C/c3ccc([N+](=O)[O-])cc3)ccnc12 | 92 | 16 | 25
Cc1cc(=NN=Cc2ccccc2F)c2ccccc2[nH]1 | 100 | 81 | 14
COc1ccc2nccc([C@@H](O)CN3CCC(NCc4ccc5c(c4)OCCO5)CC3)c2c1.O=C(O)C(=O)O | 100 | 92 | 9
CN(C)CCn1cc(C(=O)c2cc(Cl)ccc2O)cc1-c1nc2ccccc2c(=O)[nH]1 | 99 | 87 | 16
COc1ccc(OCC(=O)Nc2nc(-c3ccc(OC)cc3)c(C)s2)cc1 | 100 | 87 | 0
Cc1cc(N2CCCC2)nc(Nc2ccc(NC(=O)c3ccccc3)cc2)n1 | 100 | 65 | 26
CCNc1cc(C)nc(Nc2ccc(NC(=O)c3ccco3)cc2)n1 | 95 | 32 | 24
O=C(/C=C/c1ccc(Cl)c(Cl)c1)NCCCCCCN1CCN(C(=O)Nc2ccc(F)c(Cl)c2)CC1 | 86 | 2 | 40
COc1cc2ccccc2cc1CNCCCCCCNCc1cc2ccccc2cc1OC.CS(=O)(=O)O | 100 | 24 | 98
COc1cc(NC(=O)N2CCc3ccc(OCCN(C(C)C)C(C)C)cc32)cc(C(F)(F)F)c1.O=C(O)C(F)(F)F | 100 | 97 | 6
Cl.O=C(O[C@H]1CN[C@H](C#Cc2cc3ncnc(Nc4ccc5c(ccn5S(=O)(=O)c5cccs5)c4)c3s2)C1)N1CCOCC1 | 85 | 48 | 0
CCCN1CCC=C(c2cccc(Nc3nccc(Nc4cc(OC)ccc4C)n3)c2)C1.Cl | 88 | 35 | 15
O=C(Nc1ccc(OC2CCN(Cc3ccco3)CC2)c(Cl)c1)c1ccc2ncccc2c1.O=C(O)C(F)(F)F | 97 | 40 | 0
O=C(NCCc1ccccc1)N(Cc1ccccc1-c1cccc(CNCCc2ccccc2)c1)C1CCN(Cc2ccccc2)CC1.O=C(O)C(F)(F)F | 100 | 88 | 100
CCn1c(-c2nonc2N)nc2c(-c3ccc(CO)o3)ncc(OCCCN)c21.O=C(O)C(F)(F)F | 93 | 97 | 0
CC[C@H]1CN(CCCC(=O)c2ccccc2)CC[C@H]1CCCc1ccnc2ccc(OC(=O)c3ccccc3)cc12.O=C(O)C(=O)O | 83 | 68 | 28
CCn1c(-c2nonc2N)nc2c(C#CC(C)(C)O)ncc(OCCNCCc3ccc(OC)cc3)c21.O=C(O)C(F)(F)F | 91 | 44 | 4
COc1ccc2nccc([C@@H](O)CN3CCC(NC(=O)C(c4cc5ccccc5s4)N4CCN(c5ccccc5OC)CC4)CC3)c2c1 (stereo partly drawn) | 100 | 88 | 21
O=C(NCCCCCN1CCC(c2c[nH]c3ccccc23)CC1)Nc1cccc(I)c1 | 99 | 11 | 70
COc1ccc(-c2nnc(Sc3ccc(C#N)c([N+](=O)[O-])c3)n2CCC(C)C)cc1 | 89 | 53 | 15
CN(C)C(=O)n1cnc(S(=O)(=O)N(C)c2ccc(Cl)cc2)n1.Cl | 88 | 80 | 7

SMILES | Inhibition (Plasmodium falciparum [1]) [%] | Inhibition (Plasmodium falciparum [2]) [%] | Inhibition (HepG2) [%]
O=C(Nc1ccc(Cn2ncc(N3CCCNCC3)c(Cl)c2=O)cc1)Nc1ccc(-c2ccccc2)cc1.O=C(O)C(F)(F)F | 93 | 51 | 10
Cc1nnsc1C(=O)Nc1cccc(-c2cccc(-c3nc4cc(C(F)(F)F)ccc4[nH]3)c2)c1 | 100 | 100 | 70
Nc1nccc2ccc(-c3cccnc3)cc12 | 97 | 95 | 9
Clc1ccc(CNCCCCCCNCc2ccc(Cl)cc2)cc1.O=C(O)c1ccc2ccccc2c1O | 96 | 28 | 53
Cc1n[nH]c2ccc(-c3ccc4nccc(N5CCC(N)CC5)c4c3)cc12.Cl | 100 | 100 | 67
CCOc1c(N2CCN(CCCCNC(=O)c3ccc(NC(=O)c4ccc(Cl)cc4)cc3)CC2)ccc2ccccc12.Cl | 100 | 45 | 18
Nc1cnc(C#Cc2cc3ncnc(N(CCN4CCOCC4)c4ccc(OCc5cccc(F)c5)c(Cl)c4)c3s2)cn1 | 87 | 57 | 0
COc1ccc2nccc([C@@H](O)CN3CCC(NCc4cc5oc(=O)[nH]c5cc4Cl)CC3)c2c1.O=C(O)C(=O)O | 100 | 91 | 1
CN(Cc1c(Cl)cnn1C)S(=O)(=O)c1ccc2ccccc2c1 | 94 | 36 | 7
COc1c(Br)cc(Br)cc1-c1ccc(CN2C3CCCC2CCC3)[nH]1.Cl | 88 | 83 | 42
O=C(NC1CCC1)C1CCN(C(c2ccc(Cl)cc2)c2ccc(Cl)cc2)CC1 | 95 | 70 | 6
CC(=O)Nc1cccc(C(=O)Nc2nc3ccc(-c4cc(=O)[nH]c(Nc5ccccc5Cl)n4)cc3[nH]2)c1 | 99 | 62 | 0
CN1C(C)(C)CC(NC(=O)c2ccc(-c3nc4cc(Cl)c(Cl)cc4[nH]3)cc2)CC1(C)C | 98 | 97 | 8
CCc1ccc(O)c(-c2cc(C(=O)Nc3cccnc3)[nH]n2)c1 | 98 | 99 | 0
Br.CC1(C)NC(N)=NC(=N)N1OCCc1ccc(N)cc1 | 93 | 95 | 65
CC(=O)Nc1cccc(C(=O)Nc2cccc(-c3ccc(-c4nc5cc(C(F)(F)F)ccc5[nH]4)s3)c2)c1 | 98 | 46 | 80
OC(CNCc1ccccc1)c1cc(OCc2ccccc2)cc(OCc2ccccc2)c1 (stereo not drawn) | 98 | 76 | 0
COc1ccc2c(c1)CC(CNC[C@H](O)c1cccc(Cl)c1)CC2 (stereo partly drawn) | 94 | 73 | 1
COc1cc(NC(=O)c2sc(-c3ccc(Cl)cc3)cc2NC(=O)CN2CCCC2)ccc1OCCN1CCCC1.Cl | 86 | 79 | 29
COc1cccc(-c2ccc(C(=O)NCC3CCCN(Cc4cccc(C(F)(F)F)c4)C3)s2)c1.O=C(O)C(F)(F)F (stereo not drawn) | 85 | 18 | 10
CCc1n[nH]c(C(=O)Nc2cccc(N3CCCC3)c2)c1C | 81 | 52 | 15

SMILES | Inhibition (Plasmodium falciparum [1]) [%] | Inhibition (Plasmodium falciparum [2]) [%] | Inhibition (HepG2) [%]
CN1CCC(Oc2ccc(CN3CC[C@H](NC(=O)c4cccc(C#N)c4)C3)c3ccccc23)C1.O=C(O)C(F)(F)F (stereo partly drawn) | 97 | 30 | 10
Cc1cccc2nc(-c3ccc(-c4ccc(CN5CCOCC5)cc4)cc3)[nH]c12.O=C(O)C(F)(F)F | 92 | 86 | 29
Cc1[nH]c(C)c(-c2ccc(-c3cccc(OC(F)(F)F)c3)nc2)c(=O)c1Cl | 98 | 97 | 30
Cc1cc(CN2CCC(Nc3ncc(-c4ccsc4)c4nc(C(F)(F)F)ccc34)CC2)no1.Cl | 81 | 67 | 8
COc1ccc2nccc([C@@H](O)CN3CCC(NCCOc4cccc(F)c4F)CC3)c2c1.O=C(O)C(=O)O | 100 | 85 | 9
O=C(/C=C/c1ccc(Cl)c(Cl)c1)NCCCCCN1CCCN(C(=O)Nc2ccc(Cl)c(C(F)(F)F)c2)CC1 | 100 | 16 | 35
CC(=O)c1ccc(-c2ccccc2)s1 | 92 | 2 | 0
CN(C)CCNC(=O)[C@H](Cc1ccccc1)NC(=O)c1ccc(O)c(-c2ccc(Cl)c(Cl)c2)c1 | 98 | 0 | 0
C=CCOC(=O)N1CCC(CNCc2cccc(-c3cccc(-c4nc5ccccc5[nH]4)c3)c2)C1.O=C(O)C(F)(F)F (stereo not drawn) | 100 | 46 | 16
N#C/N=C(\NCCCCCCCCN/C(=N\C#N)NCCSCc1csc(N=C(N)N)n1)NCCCSc1csc(N=C(N)N)n1 | 91 | 24 | 0
Cc1ccc2c(OCCN3CCC(Cc4cc5c(cc4F)OCC(=O)N5)CC3)cc(F)cc2n1.Cl | 100 | 71 | 27
Cc1cc(=O)oc2c1ccc1oc(C(O)c3ccc(Cl)cc3)c(C)c12 (stereo not drawn) | 95 | 96 | 0
CCOc1ccc2c(=NN=Cc3c4ccccc4cc4ccccc34)cc(C)[nH]c2c1 | 90 | 94 | 0
O=C(O)C[C@H](NC(=O)CCCNC(=O)c1cccc(-c2ccc(Cl)c(Cl)c2)c1)C(=O)O | 91 | 0 | 5
COc1cc2ncnc(Nc3ccc(OCc4ccccc4)c(I)c3)c2cc1OC.Cl | 98 | 62 | 11
CC(C)(C)OC(=O)NCCc1cccc(-c2c[nH]c3ncc(-c4cccc(NS(C)(=O)=O)c4)cc23)c1 | 97 | 71 | 16
COc1cccc(OC)c1C(=O)N1CCC2(CC1)C(=O)N(CC(=O)NC1CCCCC1)CN2c1ccccc1 | 92 | 91 | 16
CC(CN1CCN(C)CC1)C(=O)Nc1ccc(-c2ccc(-c3nc4ccccc4[nH]3)cc2)cc1 (stereo not drawn) | 92 | 87 | 13
CCCCc1ccc(NC(=O)Nc2ccc3c(c2)CCNCC3)cc1.Cl | 95 | 43 | 16
